# From PubChem BioAssay AID651813 (National Center for Advancing Translational Sciences (NCATS), 2012)
# The whole screen tested about 2,100 compounds, of which about 1,100 (52%) were called active. Another 27% or so got no clear call; they are omitted. Calls come from the whole dose curve; as a rule, active = well fitted inhibition curve with a large enough effect; inconclusive = small, poorly fitted or top-dose-only effect; inactive = no such curve, though single readings can be large or run the other way. The set was probably picked from earlier hits. Some of the results follow.
# Target: DNA dC->dU-editing enzyme APOBEC-3G (Homo sapiens) (UniProt Q9HC16)
# Sequence (Q9HC16 whole entry, looked up): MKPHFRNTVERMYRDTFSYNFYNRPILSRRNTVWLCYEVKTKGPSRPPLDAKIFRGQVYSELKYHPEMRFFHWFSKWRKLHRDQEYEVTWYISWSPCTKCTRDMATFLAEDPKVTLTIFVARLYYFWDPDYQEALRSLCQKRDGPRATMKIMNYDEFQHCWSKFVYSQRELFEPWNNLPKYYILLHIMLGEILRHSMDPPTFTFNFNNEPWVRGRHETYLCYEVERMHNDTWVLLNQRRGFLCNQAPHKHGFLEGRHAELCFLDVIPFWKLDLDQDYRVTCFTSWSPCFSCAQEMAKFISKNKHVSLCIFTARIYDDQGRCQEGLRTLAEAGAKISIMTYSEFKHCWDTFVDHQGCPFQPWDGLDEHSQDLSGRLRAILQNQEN
# Test: qHTS for inhibitors of Vif-A3G interactions: Cherry picks counterscreen;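 note: hits raise yellow fluorescence by blocking Vif-driven A3G-eYFP degradation; nearly all actives have a fitted effect of over 70% in size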;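 for max response: max response given as percent of control signal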
# Conditions: HeLa A3G-eYFP + Vif (tagged APOBEC3G with the HIV-1 protein that degrades it), eYFP fluorescence, 24 h
# Procedure, shortened: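 Readout is eYFP fluorescence (488 nm excitation, 500-530 nm emission) measured on Acumen Explorer after 24 h compound exposure, several concentrations, at 37 deg C. Cells: HeLa stably co-expressing Vif and C-terminally eYFP-tagged A3G; MG132 positive control.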
# Potency is the fitted concentration of half-maximal effect.
SMILES,Potency,max response
Cc1ccc(NC(=O)C(=Cc2ccc(C(=O)O)cc2)C(=O)Nc2ccc(C)cc2C)c(C)c1,7.04 µM (active),–
CN(C)c1ccc(/C=C/c2ccnc3ccccc23)c(N)c1,2.91 µM (active),–
CC(NC(=O)c1ccc(Nc2nc3ccccc3n3nnnc23)cc1)c1ccccc1 (stereo not drawn),20.6 µM (active),–
Oc1cccc(Nc2nc(O)c(/C=C3\C=Nc4ccccc43)s2)c1,20.6 µM (active),–
CCOC(=O)/C=c1/s/c(=C\c2c(OC)ccc3ccccc23)c(=O)n1CC(=O)NCC1CCCO1 (stereo not drawn),11.2 µM (active),–
Cc1ccc2ccc3cc(C(=O)Nc4ccc(C)c(F)c4)nc3c2[nH]1,–,-25.1% (inactive)
COc1cc(OC)c(OC)cc1/C=C1\CC(C)C/C(=C\c2cc(OC)c(OC)cc2OC)C1=O (stereo not drawn),20.6 µM (active),–
O=C(Nc1ncc(Cc2ccc(SC(F)F)cc2)s1)c1ccccc1,1.98 µM (active),–
Cc1cc(-c2ccccc2)nc(N/N=C/c2ccccc2F)n1,–,-29.5% (inactive)
CC(=O)Nc1ccc(-c2ccnc3c2CC(C(=O)NCc2cccc(Cl)c2)O3)cc1 (stereo not drawn),3.14 µM (active),–
Nc1c(C(=O)c2ccccc2)sc2nsc(SCCN3CCCC3)c12,14 µM (active),–
CC(C)n1cnc2c(NCc3ccccc3)cc(N[C@H](C)CO)cc21,15.8 µM (active),–
CC1=C/C(=C\C=C(C#N)C#N)N(C)c2ccccc21,2.06 µM (active),–
O=C(NCc1ccccc1)C(=O)NCC1COc2ccccc2O1 (stereo not drawn),12.5 µM (active),–
O=C(N/N=C/c1ccc2c(c1)OCO2)c1cc(-c2ccncc2)nc2ccccc12,5.59 µM (active),–
Cc1cc(C)n(-c2nnc3n2N=C(c2c[nH]c4ccccc24)CS3)n1,6.27 µM (active),–
C=CCOC(=O)C1=C(C)NC(C)=C(C(=O)OCC=C)C1c1cn(-c2ccccc2)nc1-c1ccco1,–,-22.7% (inactive)
Cc1ccc(N/C(N)=N/c2nc(CSc3nnc(C)s3)cc(=O)[nH]2)c(C)c1,2.8 µM (active),–
NC(=O)c1c(NC(=O)c2ccccc2)sc2c1CCN(Cc1ccccc1)C2,15.8 µM (active),–
CC(=O)Nc1cccc(-c2ccnc3c2CC(C(=O)Nc2ccc4c(c2)OCO4)O3)c1 (stereo not drawn),1.25 µM (active),–
CN(C)c1ccc(C=Cc2nccc3ccccc23)cc1,14 µM (active),–

SMILES,Potency,max response
Cc1ccc(N=C2NC(=O)CC(C(=O)Nc3ccc4c(c3)OCO4)S2)cc1 (stereo not drawn),–,-13.3% (inactive)
CCN(CC)c1ccc(/C=N/NC(=O)c2ccco2)cc1,8.86 µM (active),–
CCOC(=O)c1c(C)sc(-c2c(-c3ccccc3)[nH]c3[nH]c(=O)[nH]c(=O)c23)c1O,18.4 µM (active),–
O=C(N/N=C/c1c(O)n(-c2ccc(Cl)cn2)c(=O)c2ccccc12)c1ccncc1,–,-19.7% (inactive)
CCOC(=O)Cc1csc(NC(=O)c2sc3nc4c(C)cc(C)cc4cc3c2N)n1,20.6 µM (active),–
Cc1cc(N2CCN(C)CC2)ccc1NC(=O)c1c2c(nc3ccccc13)CCN(Cc1ccccc1)C2,–,4.5% (inactive)
CC(C)N1CCc2c(sc(NC(=O)c3cc4cc([N+](=O)[O-])ccc4s3)c2C(N)=O)C1,23.1 µM (active),–
Cc1cc(/C=N/NC(=O)c2cc3ccccc3o2)c(C)n1C,–,-4.16% (inactive)
O=C(/C=C/c1ccco1)NC(=S)Nc1cccc(-c2nc3ccccc3o2)c1,4.98 µM (active),–
COc1cc(/C=C/C(=O)c2ccc3c(c2)OCCO3)cc(Br)c1OCC(=O)N(C)C,14 µM (active),–
CCOc1ccc(CCNC(=O)c2ccc(Cn3c(=O)c4cccn4c4cccnc43)cc2)cc1,–,-3.64% (inactive)
O=C(N/N=C/c1sc(=O)n(Cc2ccc(Br)cc2)c1Cl)c1ccco1,–,-16.3% (inactive)
Cc1ccc2nc(SCC(=O)Nc3ccc4sc(C)nc4c3)c(C#N)cc2c1,18.4 µM (active),–
CN(C)c1ccc(/C=C(\C#N)C(=O)Nc2nc3c(s2)CCN(Cc2ccccc2)C3)cc1,0.396 µM (active),–
COc1ccc2c(c1)c1nc3ccccc3nc1n2Cc1ccc(OC(C)C)c(OC)c1,23.1 µM (active),–
COCCNC(=O)C(=O)Nc1ccc2c(c1)N(S(=O)(=O)c1cccs1)CCC2,6.27 µM (active),–
COc1ccc(NS(=O)(=O)c2cc([N+](=O)[O-])ccc2N/N=C/c2c(C)[nH]c3ccccc23)cc1,18.4 µM (active),–
C=C(C)CNC(=S)NNC(=O)c1ccco1,–,8.06% (inactive)
CC(C)OC(=O)c1cc(C(=O)c2cc(F)ccc2O)coc1=N,20.6 µM (active),–
COc1ccc(CNCC(=O)Nc2ccccc2-n2cccc2)cc1,9.94 µM (active),–
COc1ccc(-c2n[nH]c(C)c2-c2ccc(OC)c(OC)c2)c(O)c1,17.7 µM (active),–

SMILES,Potency,max response
O=C(COc1ccc(C(=O)c2ccccc2)cc1)NCc1ccc(F)cc1,2.5 µM (active),–
Cc1cc(/C=C2\SC(=S)N(C)C2=O)c(C)n1-c1ccc(O)cc1,20.6 µM (active),–
CC1=CN2C(=N)/C(=C/c3ccc([N+](=O)[O-])o3)C(=O)N=C2S1,17.7 µM (active),–
Nc1c(C(=O)c2ccccc2)sc2snc(SCC(=O)c3ccccc3)c12,14 µM (active),–
CC(C)CCNC(=O)c1ccc2c(c1)NC(=O)C(CS(=O)(=O)Cc1cccc(Br)c1)N2 (stereo not drawn),–,2.76% (inactive)
COc1ccc2c(c1)/C(=C/c1cc(OC)c(OC)c(OC)c1)C(=O)N2,3.53 µM (active),–
CCCN1C(=O)S/C(=C/c2ccc(N3CCOCC3)o2)C1=O,–,50.5% (inactive)
COc1ccc(-c2cnnc(N/N=C/c3ccc(O)c(OC)c3)n2)cc1,8.86 µM (active),–
Cc1ccccc1OCCc1c(C)[nH]c(=S)[nH]c1=O,2.5 µM (active),–
COc1cccc(C(=O)Nc2ccc(N3CCCC3)cc2)c1,5.59 µM (active),–
N#Cc1ccc(-c2cccs2)nc1SCc1c(F)cccc1Cl,1.84 µM (active),–
Cc1ccc2nccc(/C=C/c3ccc(N(C)C)cc3)c2c1,11.6 µM (active),–
CCOC(=O)CN1C(=O)S/C(=C/c2ccc(N3CCCCC3)o2)C1=O,–,55% (inactive)
COc1cc2c(c(OC)c1OC)-c1ccc(N(C)CC(OC)OC)c(=O)cc1[C@@H](NC(C)=O)CC2,0.559 µM (active),–
N#C/C(=C\c1ccc(N2CCOCC2)o1)C(=O)NCCc1ccccc1,3.26 µM (active),–
O=C(N/N=C/c1ccco1)c1cc(-c2ccncc2)nc2ccccc12,11.2 µM (active),–
CC(=O)n1c2ccccc2c2nc3ccccc3nc21,2.59 µM (active),–
CCc1ccc2nc(SCC(=O)N3CC(=O)Nc4ccccc43)c(C#N)cc2c1,12.5 µM (active),–
CCN1C(=S)SC(=O)C1=C1C=C(C)N(Cc2ccco2)C(C)=C1,15.8 µM (active),–
COc1ccc(N/C=C2\C(=O)CCc3c2oc2cc(Cl)c(O)c(Cl)c32)cc1,–,-5.39% (inactive)
COc1ccc(-c2cnc3c(NC=O)cc(-c4cc(OC)c(OC)c(OC)c4)cn23)cc1OC,12.5 µM (active),–
